# Reference: PubChem BioAssay AID2562 (National Center for Advancing Translational Sciences (NCATS), 2010)
# Results filed as inconclusive are left out. A number with no mark means an inactive call. Activity calls are given as the source filed them. The call rests on the fitted dose curve; in most records, active means well fitted curve in the direction sought with a large enough effect; inconclusive means small, poorly fitted or top-dose-only effect, or effect the other way, or another doubt; inactive means no such curve, though single readings can be large or run the other way.
# Molecular target: Pyruvate kinase PKLR (Homo sapiens) (UniProt P30613)
# Test: Secondary LDH Assay for Activators of Human Reticulocyte Pyruvate Kinase: for Probe SAR
# Settings: purified hPK-R, LDH-coupled NADH fluorescence kinetic; series mostly up to 58.4 µM; activity change, positive = activation: at the top concentration
# Excerpt: NIH Chemical Genomics Center [NCGC] Wael M. Rabeh, Lyudmila Nedyalkova and Hee-Wan Park [Structural Genomics Consortium, 100 College St. Toronto, Ontario, Canada] NCGC Assay Overview: Human pyruvate kinase reticulocyte (hPK-R) enzyme was supplied as a highly purified (>95% pure) preparation from Structural Genomics Consortium in Toronto (Ontario, Canada) and a secondary assay was used to evaluate compounds. This assay couples the formation of pyruvate from hPK-R using lactate dehydrogenase (LDH) and NADH. The depletion of NADH is followed in a fluorescent-based kinetic assay that follows the formation of pyruvate to lactate, as catalyzed LDH. Pyruvate kinase substrates, PEP and ADP, were present in the assay at 0.1 mM and 4 mM respectively. In this kinetic assay initial rates were determined by following the fluorescence of NADH depletion.
# NCGC Assay Protocol Summary: Three uL of substrate mix (final concentration, 50 mM Tris-Cl pH 8.0, 200 mM KCl, 15 mM MgCl2, 0.1 mM PEP, 4.0 mM ADP, and 0.2 mM NADH) was dispensed into black-solid 1536 well plates. 23 nL of compounds were delivered by a pin tool and 1 uL of enzyme mix (final concentrations, 10 nM hPK-R and 1 uM of LDH) was added. Plates were immediately placed in ViewLux (Perkin Elmer) and NADH fluorescence was determined at 30 second exposure intervals for between 3 and 6 minutes. Data were normalized to the uninhibited and EC100 activation using known activators such as fructose-bis-phosphate.
# Sequence of Pyruvate kinase PKLR (Homo sapiens) (P30613 whole entry, looked up): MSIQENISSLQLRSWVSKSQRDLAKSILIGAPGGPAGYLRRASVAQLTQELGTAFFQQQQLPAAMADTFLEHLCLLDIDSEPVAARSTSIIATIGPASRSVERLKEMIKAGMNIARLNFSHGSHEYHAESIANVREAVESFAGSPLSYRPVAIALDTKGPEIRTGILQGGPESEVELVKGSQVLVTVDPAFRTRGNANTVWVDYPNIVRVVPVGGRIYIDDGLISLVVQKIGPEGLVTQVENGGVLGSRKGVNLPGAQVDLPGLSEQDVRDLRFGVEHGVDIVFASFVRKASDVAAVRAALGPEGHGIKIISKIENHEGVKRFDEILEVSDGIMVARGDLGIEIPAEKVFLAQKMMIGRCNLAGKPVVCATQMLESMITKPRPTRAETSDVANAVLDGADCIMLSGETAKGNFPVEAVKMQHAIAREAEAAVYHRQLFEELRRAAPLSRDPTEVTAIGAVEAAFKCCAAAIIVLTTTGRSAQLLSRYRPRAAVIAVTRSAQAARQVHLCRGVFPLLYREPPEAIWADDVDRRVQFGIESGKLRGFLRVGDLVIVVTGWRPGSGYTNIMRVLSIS
Structure (SMILES),"activity change, positive = activation",Potency
Cc1ccccc1Nc1c(-c2ccc(Cl)s2)nc2ccccn12,13.1%,
O=S1(=O)N=C(Oc2ccccc2)c2ccccc21,7.61% [at 82.8 µM],
O=C1c2ccccc2C(=O)N1c1ccc(O)cc1,10.6%,
Cc1cccc(NS(=O)(=O)c2ccc3c(c2)CCC(=O)N3)c1,3.22%,
O=C1c2ccccc2C(=O)N1Cc1cccnc1,-0.262%,
O=C1CCc2cc(S(=O)(=O)NCc3ccccc3)ccc2N1,1.98%,
Cc1ccc(NS(=O)(=O)c2cc3c(cc2/C=C/c2ccccc2)NC(=O)CO3)cc1C,7.5%,
Cc1ccc(NS(=O)(=O)c2ccc(Cl)cc2)cc1C,8.84%,
Cc1ccc(N2C(=O)c3ccccc3C2=O)c(C)c1,-7.03%,
O=C1c2ccccc2C(=O)N1c1nccs1,-2.55%,
Cc1ccc(NS(=O)(=O)c2ccc3c(c2)CCCC(=O)N3)cc1C,8.4%,
O=C1c2ccccc2C(=O)N1Cc1ccccc1,-4.18%,
CN(C)c1cccc(S(=O)(=O)N2CCN(S(=O)(=O)c3ccc4c(c3)OCCO4)CC2)c1,-2.84%,
CSc1cc2c(s1)c1cnn(Cc3cccc(O)c3)c(=O)c1n2C,,259 nM (active)
O=C1CCc2cc(S(=O)(=O)Nc3ccc4ccccc4c3)ccc2N1,14.7%,
CC(=O)N1c2ccc(S(=O)(=O)Nc3ccc(C)c(C)c3)cc2CC1C (stereo not given),4.45%,
O=S(=O)(c1ccc2c(c1)OCCO2)N1CCN(S(=O)(=O)c2c(F)cccc2F)CC1,-1.4%,
CC(=O)N1CCCc2cc(S(=O)(=O)Nc3ccc(C)c(C)c3)ccc21,6.74%,
Cc1ccc(NS(=O)(=O)c2ccc(N3CCCC3=O)cc2)cc1C,1.79%,
Nc1cc(S(=O)(=O)N2CCN(S(=O)(=O)c3ccc4c(c3)OCCO4)CC2)ccn1,-4.54%,

Structure (SMILES),"activity change, positive = activation",Potency
Cc1ccc(NS(=O)(=O)c2ccc3c(c2)CC(=O)N3)cc1C,10%,
CC(=O)Nc1cccc(S(=O)(=O)Nc2ccc(C)c(C)c2)c1,2.66%,
O=C1c2ccccc2C(=O)N1c1ccccn1,-1.61%,
O=C1c2ccccc2C(=O)N1c1cnc2ccccc2c1,1.73%,
Cc1ccc(NS(=O)(=O)c2cccc(C(=O)O)c2)cc1C,12.2%,
Cc1ccn2c(NC3CCCCC3)c(-c3ccc(C)o3)nc2c1,-17.6%,
O=C1c2ccccc2C(=O)N1c1cccc2cccnc12,-6.84%,
O=C1c2ccccc2C(=O)N1Cc1ccncc1,-0.775%,
O=C1c2ccccc2C(=O)N1c1cccc(Cl)c1,-6.91%,
Cc1ccc(NS(=O)(=O)c2cc3c(cc2C)OCC(=O)N3)cc1C,9.35%,
Cc1ccc(NS(=O)(=O)c2cc3c(cc2N(C)C)CCC(=O)N3)cc1C,6.64%,
Cc1ccc(NS(=O)(=O)c2cc3c(cc2C)NC(=O)CO3)cc1C,27.4%,
COc1cccc(OC2=NS(=O)(=O)c3ccccc32)c1,17.7%,
O=C1CCc2cc(S(=O)(=O)Nc3ccccn3)ccc2N1,-0.347%,
Cc1ccc(NS(=O)(=O)c2cc3c(cc2Cl)CCC(=O)N3)cc1C,16.1%,
O=C1c2ccccc2C(=O)N1c1ccccc1O,5.76%,
Cc1ccc(C)c(OC2=NS(=O)(=O)c3ccccc32)c1,-3.42%,
O=C1c2ccccc2C(=O)N1c1cccc(O)c1,10.1%,
Cc1ccc(NS(=O)(=O)c2ccc3c(c2)n(C)c(=O)n3C)cc1C,1.98%,
O=C1CCc2cc(S(=O)(=O)Nc3ccc4c(c3)OCCO4)ccc2N1,5.81%,
